Measured values from PubChem BioAssay AID652010 (The Scripps Research Institute Molecular Screening Center, 2013).
Out of some 370,000 compounds screened, about 4,100 (1.1%) were called active. The sample holds actives, similar compounds and a random draw of the others, so the mix is not that of the screen.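 Rule for the calls: active = inhibition above the mean over all tested compounds plus 3 SD (cut at about 3.6% in these data); inactive = the rest.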

Assay: DAX1 (NR0B1) inhibitors on StAR promoter, primary screen, cell-based, luminescence, SF-1 (NR5A1), full-length DAX-1 (AID 652010);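 note: 0% = DAX-1 cells with DMSO and 100% = cells lacking DAX-1 with DMSO; higher inhibition means more luminescence from relief of DAX-1 repression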
Conditions: HEK293T StAR-luciferase reporter, SF-1/DAX-1 repression relief; at 6.8 µM; active compounds read high

SMILES	inhibition
CC(CCN1CCC(C(O)(c2ccccc2)c2ccccc2)CC1)Oc1ccc(Cl)cc1 (stereo not drawn)	0.18% (inactive)
CCc1ccc2oc(-c3ccc(N)cc3)nc2c1	5.85% (active)
Cc1cc(NC(=O)Nc2ccccc2[N+](=O)[O-])no1	-0.12% (inactive)
COc1ccc(/C=C/C(=O)OCC(=O)N2CCN(S(=O)(=O)c3ccc(C)cc3C)CC2)cc1OC	-1.45% (inactive)
O=C(CSCc1ccccc1)N1CCc2ccccc21	3.64% (active)
Cc1cc(C)nc(NC(=O)/C=C/c2ccc(Cl)cc2)n1	0.12% (inactive)
Cc1cccc(NC(=O)C(C)N2C(=O)C3C4CC(C(Br)C4Br)C3C2=O)c1 (stereo not drawn)	-0.17% (inactive)
COc1ccc(C(CNC(=O)c2cccc(NS(=O)(=O)c3ccc(C)c(F)c3)c2)N2CCCC2)cc1 (stereo not drawn)	2.54% (inactive)
O=C(COC(=O)Cc1ccccc1F)NCCc1ccccc1	1.4% (inactive)
O=C(Nc1ncccc1O)c1ccc(S(=O)(=O)N2CCCCCC2)cc1	6.81% (active)
O=C(c1cc(-c2ccccc2O)on1)N1CCCC1	6.48% (active)
CC(C)(C)NS(=O)(=O)c1ccc(NC(=O)C2CCCO2)cc1 (stereo not drawn)	-0.07% (inactive)
CCOc1ccc(-c2nnc(-c3ccco3)o2)cc1	6.66% (active)
O=C(Oc1ccc(-c2nnco2)cc1)c1ccc(F)c(S(=O)(=O)N2CCOCC2)c1	-0.14% (inactive)
O=C(NC1CCCCCC1)C1CCN(C(=O)c2ccc(Cl)cc2)CC1	-1.38% (inactive)
O=S(=O)(c1ccccc1)N1CCC(c2nc3ccccc3o2)CC1	-0.48% (inactive)
Nc1nc2c(ncn2[C@@H]2O[C@H](CNS(=O)(=O)N3CCc4ccccc4C3)[C@@H](O)[C@H]2O)c(=O)[nH]1	-0.84% (inactive)
Cc1nc2cc(NCc3cccs3)ccc2n1C	2.41% (inactive)
COc1ccc(Cn2cc(CN3[C@@H](CC(C)C)COc4cc(Br)ccc4S3(=O)=O)nn2)cc1	0.86% (inactive)
COc1ccc(C2CC(c3cccs3)=Nc3ccccc3S2)cc1OC (stereo not drawn)	1.16% (inactive)
Cc1cccc(NC(=O)c2cc3c(C)nn(-c4ccccc4)c3s2)c1	-0.95% (inactive)
COc1ccc(Nc2nc(N)nc(CSC(=S)N3CCC(C)CC3)n2)cc1	0.59% (inactive)
Cc1c(C=O)c2ccccc2n1CCOc1ccccc1	-1.1% (inactive)
Cc1ccc(C2=CCN(C)C(=O)N2c2ccc(Cl)cc2)cc1	-0.53% (inactive)
O=C(CCc1ccccc1)Nc1ncc([N+](=O)[O-])s1	4.52% (active)
Cc1sc2nc(SCC(=O)c3ccc(O)c(O)c3)n(Cc3ccco3)c(=O)c2c1C	-0.17% (inactive)
Cc1cccc(C(=O)Nc2c(-c3ccc(F)cc3)nc3ncccn23)c1	-1.21% (inactive)
Cc1nnc(SC(C)C(=O)Nc2ccc(S(=O)(=O)NC3CCCCC3)cc2)s1 (stereo not drawn)	0.57% (inactive)
